Test results as given in PubChem BioAssay (NCI).
Compounds without any hit were thinned out: in the full panel of roughly 83,000, 20% have a hit.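 Note: values are percent growth. 100 is the growth of untreated cells, values between 100 and 0 indicate rising inhibition; between -100 and 0 indicates cell death.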 A number with no mark means an inactive call. Active and inactive are the calls of the source. The calls were made as follows: active = growth percent below 10; inactive = the rest.

Each compound was assayed on HL-60(TB) leukemia (assay: NCI-60 one-dose screen, 48 h (100 = growth as untreated, 0 = no growth, -100 = all killed)). Details: 10 µM unless noted.
Work on `CCOC(=O)c1c(C)nc2c(c1N)/C(=C/c1cc(OC)c(OC)c(OC)c1)C(=O)N2c1ccc(OC)cc1` yielded a growth of 28.2%.
In the case of `CCC(=O)Nc1ccccc1C#C/C=C\C#Cc1ccccc1C(F)(F)F`, the growth is reported as 17.3%.
With `O=C(O)c1ccc2c3c(ncnc13)-c1ccccc1C2=O` the growth was 85.1%.
In the case of `CCN(CC)CCC(CNc1ccnc2cc(Cl)ccc12)c1ccc(O)cc1` (centres undefined), the growth is reported as -1.95% (active).
In the case of `O=C1NC(=O)C(Cc2ccccc2)(Cc2ccccc2)N1`, the growth is reported as 122%.
`Cc1ccc([N+](=O)[O-])cc1NC(=O)Nc1cccc(F)c1` was tested, and the growth was 58.7%.
For `CC(=O)OC[C@]12CC[C@@H](C(=O)CBr)[C@@H]1[C@H]1CC[C@@H]3[C@@]4(C)CCCNC(C)(C)[C@@H]4CC[C@@]3(C)[C@]1(C)CC2`, the growth was -18% [100 µM] (active).
With `S=C1SCN(Cc2ccccc2)CN1Cc1ccccc1` the growth was 16.5%.
`COc1ccc(/C=C2\SC(=O)N(CN3CCN(c4cc5c(cc4F)c(=O)c(C(=O)O)cn5C4CC4)CC3)C2=O)cc1` was tested, and the growth was 109%.
For `Clc1ccc(N2N=C(c3cccc(Nc4ccncc4)c3)CC2c2ccccc2)cc1` (centres undefined), the growth was 85.4%.
`C[C@@H](Oc1ccc(C(=O)NS(=O)(=O)C(C)(C)C)cc1C(F)(F)F)c1ccc(Oc2ccccc2)cn1` was tested, and the growth was 15.8%.
`COc1ccc(CC2c3cc(OC)c(OC)cc3CC[N+]2(C)CCC(=O)OCCCCCOC(=O)CC[N+]2(C)CCc3cc(OC)c(OC)cc3C2Cc2ccc(OC)c(OC)c2)cc1OC` (centres undefined) showed a growth of 82.9%.
In the case of `COc1cc(-c2cn(-c3ccc(Cl)c(Cl)c3)c(=O)[nH]2)cc(OC)c1OC`, the growth is reported as 88.1%.
Work on `COc1ccc(/C=N\NC(=O)CN2CCN(c3cc4c(cc3F)c(=O)c(C(=O)N/N=C/c3ccc(OC)cc3)cn4C3CC3)CC2)cc1` yielded a growth of 86.6%.
Work on `NC(=O)c1ccc(-c2c3ccccc3cc3c2ccc2ccccc23)cc1` yielded a growth of 15.6%.
`COc1ccc(C2=C/C(=C\c3ccccc3O)C(=O)N2Cc2ccccc2)cc1` gave a growth of 40.9%.
`CC1=C(Cl)C(=O)c2cc(C)ccc2C1=O` gave a growth of 117%.
`O=C1NC(=O)c2c(CCCSc3nc4ccccc4c(=O)n3CCc3ccccc3)cccc21` gave a growth of 111%.
For `Cc1cc(NCCCN(C)C)c2ccc3c(ccc4c(NCCCN(C)C)cc(C)nc43)c2n1`, the growth was -60.2% (active).
`Cc1cc(NC(=O)CNc2nc(Oc3ccc(F)cc3)nc(-c3ccc(F)cc3)n2)ccc1Cl` showed a growth of 96.4%.
Work on `CC(C)(C)n1cc(-c2ccnc(NCCNS(=O)(=O)c3ccc(F)cc3)c2)c(-c2cccc(O)c2)n1` yielded a growth of 46.6%.
Compound `O=C(Nc1ccncc1)C(=O)c1cn(S(=O)(=O)c2cccc3ccccc23)c2ccccc12` has a growth of 64%.
In the case of `Cc1cc(=O)oc2cc(OCc3nn4c(Nc5nc6ccccc6s5)c(-c5ccccc5)nc4s3)ccc12`, the growth is reported as 93.1%.
`Brc1ccccc1Cn1c(-c2cncs2)nc2ccccc21` gave a growth of 79.1%.
In the case of `COC(=O)/C(CCC=C(C)C)=C1\[C@@H](OC(C)=O)C[C@@]2(C)[C@H]1C/C(=N/O)[C@H]1[C@@]3(C)CC/C(=N\O)[C@@H](C)[C@@H]3CC[C@@]12C`, the growth is reported as 89.3%.
With `OC1(c2ccccc2)c2ccccc2N(c2ccccc2)c2ccc(Cl)cc21` (centres undefined) the growth was -22.2% (active).
`C(=C\c1c[nH]c2ccccc12)/c1ccc2ccccc2n1` was tested, and the growth was 2.85% (active).
With `COC(=O)C1(C)Cc2cc(OC(C)=O)c(OC(C)=O)cc2N1` (centres undefined) the growth was 19.8%.
`COc1cc2cc(Oc3ccc(NC(=O)c4ccc(Cl)c(C(F)(F)F)c4)cc3)c(C)nc2cc1OC` gave a growth of 17.4%.
Compound `CCCCNC(=O)Oc1ccc(/C(=C(\C)c2ccc(Cl)cc2)c2ccc(OCCN3CCCCC3)cc2)cc1` has a growth of 64.9%.
In the case of `CN(C)CCOc1nc2c3cccnc3cc(-c3cccc(Cl)c3)c2c2ncccc12`, the growth is reported as -20.4% (active).
`O=C(/C=C/c1ccco1)c1ccccc1O` showed a growth of 92.5%.
For `C#CC(C(C)C)N(CCO)CCCC` (centres undefined), the growth was 108%.
With `OCC1OC(n2ccc3c2ncn2ncnc32)C(O)C1O` (centres undefined) the growth was -14.4% (active).
In the case of `COC(=O)Nc1ccc(NC(=O)OC)cc1`, the growth is reported as 95.9%.
Compound `COc1cccc(-c2nn(-c3ccccc3)cc2-c2ccnc(NCCCNC(=O)c3ccccc3)c2)c1` has a growth of 23.8%.
`Cc1c(Cl)cccc1NC(=S)NC(=O)c1ccccc1` showed a growth of 92.9%.
`O=C1c2ccccc2-c2nccc3cc(Cl)nc1c23` was tested, and the growth was 1.84% (active).
`COc1ccc(C(=O)/C=C/c2cc3ccccc3n3nnnc23)cc1` was tested, and the growth was 92.1%.
